From PubChem
A selection: hits, their analogues and other compounds. The true share with any hit is near 10%.
CtBP-E1A blk – qHTS Assay for Inhibitors of the CtBP/E1A Interaction; CtBP / adenovirus E1A interaction (AlphaScreen); AlphaScreen GST-E1A/His-CtBP binding, 1536-well; stronger effect = lower value; activity change, % (no concentration beside the values); 340,000 tested, 0.49% active; in the data active means activity change below about -65%; inconclusive means mostly about -30% to -63%; further: on the % scale 0 is the no-effect control and ±100 the full control effect
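Homogeneous bead-based format: GST-tagged E1A captured on glutathione donor beads, His-tagged CtBP on nickel acceptor beads; compounds precede bead addition by 2 h at 37 °C.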
JMJD2A Tudor – qHTS Assay for Inhibitors of JMJD2A-Tudor Domain; Lysine-specific demethylase 4A (Homo sapiens), O75164; AlphaScreen JMJD2A-Tudor / H3K4me3 peptide binding; Potency, µM (top dose mostly 114 µM), for inactives: at the top dose activity change, negative = inhibition, most hits filed as inhibitors; 390,000 tested, 4.4% active; AID 504339, 2011; further: potency means the concentration at half of the fitted maximal effect; on the % scale 0 is the no-effect control and ±100 the full control effect; nearly all actives have a fitted effect of over 50% in size
HP1b chromo inh – HTS for Inhibitors of HP1-beta Chromodomain Interactions with Methylated Histone Tails; 390,000 tested, 0.56% active; Potency, µM (series often up to 114 µM), for the others: at the top dose activity change, negative = inhibition, usual class: inhibitors; AlphaScreen HP1-beta / biotin-H3K9me3 peptide binding; Chromobox protein homolog 1 (Homo sapiens), P83916; further: potency means the concentration at half of the fitted maximal effect; nearly all actives have a fitted effect of over 70% in size
Target sequence (P83916 whole entry, looked up): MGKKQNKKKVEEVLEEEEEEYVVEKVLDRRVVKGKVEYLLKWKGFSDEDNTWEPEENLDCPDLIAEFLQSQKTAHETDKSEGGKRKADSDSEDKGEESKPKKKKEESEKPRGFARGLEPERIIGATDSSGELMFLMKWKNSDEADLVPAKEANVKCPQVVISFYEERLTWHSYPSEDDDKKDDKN
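AlphaScreen: HP1-beta (50 nM) preformed 30 min with biotin-H3(1-18)K9me3 peptide (50 nM) in PBS pH 7.4, 0.01% Tween-20. Compound added for 30 min at RT, then streptavidin donor/nickel chelate acceptor beads (10 ug/mL) for 30 min.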
Six1-Eya2 inh – qHTS Assay for Inhibitors of the Six1/Eya2 Interaction; 360,000 tested, 0.56% active; AID 651725, 2012; AlphaScreen GST-Six1/His-Eya2 binding, biochemical; stronger effect = lower value; activity change, % (no concentration beside the values); in the data active means activity change below about -65%; inconclusive means mostly about -30% to -63%; further: on the % scale 0 is the no-effect control and ±100 the full control effect
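Homogeneous AlphaScreen proximity assay pairing GST-Six1 with His-tagged Eya2 (added as 5X mix: 250 nM and 500 nM) in 50 mM Tris pH 8.0, 300 mM NaCl, 1 mM TCEP. Glutathione donor and nickel acceptor beads; 1 h, 37 °C, dark.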
G9a inh – qHTS Assay for Inhibitors of Histone Lysine Methyltransferase G9a; Histone-lysine N-methyltransferase EHMT2 (Homo sapiens), Q96KQ7; G9a H3K9 monomethylation, AlphaScreen, 2 h; Potency, µM (highest dose often 102 µM), inactives show at the highest dose activity, negative = inhibition, hits mostly inhibitors; 350,000 tested, 8.8% active; further: potency means the concentration at half of the fitted maximal effect; on the % scale 0 is the no-effect control and ±100 the full control effect; nearly all actives have a fitted effect of over 75% in size
Target sequence (Q96KQ7 913-1193 limits assumed): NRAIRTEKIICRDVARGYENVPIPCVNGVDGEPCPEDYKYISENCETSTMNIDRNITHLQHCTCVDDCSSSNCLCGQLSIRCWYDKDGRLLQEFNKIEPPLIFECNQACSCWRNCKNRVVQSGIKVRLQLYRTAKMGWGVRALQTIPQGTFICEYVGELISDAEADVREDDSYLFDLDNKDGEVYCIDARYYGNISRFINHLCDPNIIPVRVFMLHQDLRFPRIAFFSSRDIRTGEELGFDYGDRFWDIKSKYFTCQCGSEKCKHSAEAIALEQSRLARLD
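G9a (20 nM) preincubated 15 min RT with compounds, then 500 nM biotinylated H3K9 peptide and 20 uM SAM added; 2 h RT reaction. Monomethyl-H3K9 product detected by AlphaScreen with anti-H3K9me1 antibody, streptavidin donor and anti-rabbit IgG acceptor beads.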
BAZ2B block – qHTS Assay for Inhibitors of BAZ2B; Bromodomain adjacent to zinc finger domain protein 2B (Homo sapiens), Q9UIF8; AlphaScreen BAZ2B-H3K14Ac peptide displacement; Potency, µM (doses to about 114 µM), without a hit: at the top dose activity change, negative = inhibition, most hits filed as inhibitors; 360,000 tested, 4.4% active; further: potency means the concentration at half of the fitted maximal effect; on the % scale 0 is the no-effect control and ±100 the full control effect; nearly all actives have a fitted effect of over 60% in size
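Multi-concentration screen (max 110 uM) measuring displacement of acetylated histone H3 peptide from BAZ2B by AlphaScreen, using 50 nM protein, 50 nM peptide and 10 ug/mL streptavidin donor plus Ni-chelate acceptor beads.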
Starred values were filed as active, the others as inactive; ? = inconclusive; . = not tested or not shown; [ ] = remark or other dose. Unless noted, the call rests on the fitted dose curve; in most records, active means well fitted inhibition curve with a large enough effect; inconclusive means small, poorly fitted or top-dose-only effect; inactive means no such curve, though single readings can be large or run the other way.

SMILES	CtBP-E1A blk	JMJD2A Tudor	HP1b chromo inh	Six1-Eya2 inh	G9a inh	BAZ2B block
CC(C)c1ccccc1OCC(O)CN1CCN(S(=O)(=O)c2ccc([N+](=O)[O-])cc2)CC1 (stereo not drawn)	-9	20µM*	?	?	35µM*	40µM*
CC(=O)Nc1ccc(S(=O)(=O)N2CCC(N3CCCCCC3)CC2)cc1	-6	20µM*	?	-24	40µM*	-30%
CC(C)(Sc1ccc(CCN(CCCCC2CCCCC2)C(=O)NC2CCCCC2)cc1)C(=O)O	-2	79µM*	14%	-6	79µM*	79µM*
CN(C)S(=O)(=O)N1CCC(Oc2cccc(C(=O)NCCC3=CCCCC3)c2)CC1	-8	-1%	15%	4	.	-3%
O=[N+]([O-])c1cccnc1Sc1ccc(Br)cc1	-28	56µM*	?	?	.	.
COc1cc(CNC(=O)Nc2nc(C(N)Cc3ccc(Cl)cc3)cs2)cc(OC)c1OC (stereo not drawn)	-20	.	.	-26	.	.
CC(=O)Nc1ccc(/C=C/c2nc3ccccc3[nH]c2=O)cc1	-5	-6%	28%	-1	?	1%
C[C@H](NC(=O)[C@@H]1CCCN1C(=O)[C@@H]1CCCN1)c1ccccc1	-18	.	.	13	.	.
CN(C)c1ccc(/C=C(\Cl)c2nc3ccccc3s2)cc1	0	-33%	7%	9	14µM*	45µM*
O=S(=O)(c1ccccc1)N1CCN(CC(O)COc2ccc3c(c2)CCC3)CC1 (stereo not drawn)	-8	-24%	2%	-2	?	-22%
Cc1cc(C)c2sc(N(CCCN(C)C)C(=O)CN3C(=O)c4ccccc4C3=O)nc2c1	-3	-14%[11.4 µM]	63%	-6	50µM*	?
C=CCc1cc(Cl)ccc1OCCNCCCOC	0	2.5µM*	?	4	20µM*	3%
Oc1ccc(-c2nc3ncccn3c2Nc2ccc3c(c2)OCO3)cc1	-10	?	-24%	-12	?	50µM*
CCOC(=O)c1ccc(N2C(=O)CC(N3CCN(Cc4ccccc4)CC3)C2=O)cc1 (stereo not drawn)	-2	-10%	13%	1	-8%	4%
O=c1c(Oc2ccccc2)coc2cc(O)cc(O)c12	-3	-12%	19%	-3	.	.
Cn1nc(C(F)(F)F)c(-c2ccc(F)cc2)c1NC(=O)c1ccco1	4	-3%	38%	9	3%	-2%
COc1ccc(-c2cc(C(F)F)n3ncc(C(=O)Nc4cc(C)on4)c3n2)cc1	-5	-7%	10%	7	.	79µM*
COc1ccc(C(=O)NNC2=NS(=O)(=O)c3ccccc32)cc1OC	4	-4%	24%	4	8%	?
CCc1ccc(-c2nn(CC(=O)NC3CCCCC3)c3c2cnc2ccc(OC)cc23)cc1	.	-16%	42%	.	6%[59 µM]	-16%
COc1cc(OC)c(Nc2nc3ccc(C)cc3n3nnnc23)cc1Cl	.	7%	50%	.	-6%[59 µM]	-2%
CN(CCCC(=O)NCc1ccc2c(c1)OCO2)S(=O)(=O)c1ccc([N+](=O)[O-])cc1	0	-20%	-6%	-3	.	?
CCCCCC(=O)Cc1cc(O)cc2c1C(=O)Oc1cc(O)c(C(=O)O)c(CCCCC)c1O2	-3	79µM*	-9%	8	-23%[59 µM]	?
C=C1c2cccc(OC)c2O[C@H](C(=O)OCC)[C@@H]1CCC(C)C	.	.	.	.	32µM*	.
CO/N=C(\C(=O)N[C@@H]1C(=O)N2C(C(=O)O)=C(COC(C)=O)CS[C@@H]12)c1csc(N)n1	.	.	.	.	-39%[12.7 µM]	.
